High-throughput results from PubChem BioAssay.
GDH-TPI counter: GDH-TPI coupled enzyme inhibition counter-screen | GDH-TPI coupled enzyme counterscreen, NADH absorbance | inhibition, % at 4.8 µM | actives 1.2% (n = 360,000) | AID 588335; in the data active means inhibition above about 30%;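 further: 0% = DMSO wells and 100% = wells lacking the enzyme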
Anthrax LF prot: anthrax lethal factor protease inhibition | inhibition, % at 10 µM | P15917 | actives 0.12% (n = 360,000) | multiplex microsphere protease cleavage assay, LF; further: plate controls were buffer without enzyme for full effect and enzyme alone for no effect
Mtb FBA inh: inhibits M. tuberculosis FBA enzyme | P9WQA3 | purified M. tuberculosis FBA, fluorescence read-out | inhibition, % at 1 µM | actives 2.3% (n = 360,000) | AID 588726; in the data active means inhibition above about 27%;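 further: 0% = vehicle and 100% = reference inhibitor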
BoNT-A LC inh2: blocks Botulinum neurotoxin A light chain protease; multiplex microsphere protease substrate cleavage, flow cytometry; inhibition, % at 10 µM; actives 0.17% (n = 360,000); further: plate controls were buffer without enzyme for full effect and enzyme alone for no effect
BoNT F protease: blocks Botulinum neurotoxin F light chain protease | Multiplex microsphere protease cleavage assay, flow cytometry | inhibition, % at 10 µM | actives 0.22% (n = 360,000) | AID 588497; in the data active means inhibition above about 35%, passing the limit was not always enough; inconclusive means no clear call, values can overlap the other calls; further: plate controls were buffer without enzyme for full effect and enzyme alone for no effect
Bead autofluor: flagged as autofluorescent in microsphere protease counterscreen. AID 624483. fluorescence intensity (test concentration not listed). actives 3.1% (n = 360,000). compound autofluorescence counterscreen, microsphere flow cytometry; stronger effect = higher value; in the data active means fluorescence intensity above about 16000; inconclusive means no clear call, values can overlap the other calls
* marks the source's active call; other numbers are inactive results; u = inconclusive; x = no result given; + = active, no number. Most compounds without a hit are left out; they make up all but 6.6% or so of the library. Unless noted, no stated cut-off is given here; in the data, active means inhibition above about 30%; inconclusive means no clear call, values can overlap the other calls; inactive means below that.

SMILES	GDH-TPI counter	Anthrax LF prot	Mtb FBA inh	BoNT-A LC inh2	BoNT F protease	Bead autofluor
COC(=O)[C@H](CC(C)C)NC(=O)CC[C@H]1O[C@@H](n2cc(C)c(=O)[nH]c2=O)C[C@@H]1O	x	1	-1	0	-2	5683
O=C(O)c1cc(C(=O)O)c(-c2ccccc2)c(C(=O)O)c1	-6	-4	-1	-1	-1	22323*
CCOc1cc(/C=N\NC(=O)c2ccc(C)nc2)cc([N+](=O)[O-])c1O	49*	-1	-10	-2	-6	19947*
Cc1ccccc1NC(=S)Nc1ccccn1	7	-13	5	-2	37*	9236
CCOc1ccc2nc(NCCCNC(=O)c3cc(OC)c(OC)c(OC)c3)c(C#N)cc2c1	3	-10	3	3	-3	4271
Cc1nn(C)cc1S(=O)(=O)NCc1ccccc1Cl	-5	2	-1	3	9	4999
N#CC(C(=O)NC1CC1)c1nc2ccccc2nc1N1CCCC1 (stereo unspecified)	20	4	61*	4	4	3956
CCOC(=O)c1cc(C#N)c(SCC(N)=O)[nH]c1=O	10	-4	22	0	-3	4334
COC(=O)[C@@]12CCCCN1[C@H](c1ccc(-c3ccc(OC)cc3)c(OC)c1)[C@@H]1C(=O)N(C)C(=O)[C@@H]12	7	-4	4	0	-5	3015
CC(C)N1CCc2c(sc(NC(=O)CCS(=O)(=O)c3ccccc3)c2C#N)C1	10	-3	1	-3	-14	4604
O=c1nc(N/N=C/C=C/c2ccccc2)cn[nH]1	78*	1	1	-3	-7	5302
c1cncc(-c2nnc(-c3ccco3)o2)c1	-2	-4	114*	-1	-9	12916
Cc1ccc(Cn2nc(C)c(NC(=O)C3(C)CC3(Br)Br)c2C)cc1 (stereo unspecified)	7	0	-8	0	10	4327
Cc1nccn1C(c1ccccc1)c1ccccc1	21	6	-2	-6	u	5154
CC(C)c1ccc(CN2CCC2(C)C(=O)Nc2cnc3ccccc3c2)cc1 (stereo unspecified)	9	-1	-3	0	1	3823
COc1cc(OC)cc(C(=O)NC(=S)Nc2ccc(Cl)c(C(=O)O)c2)c1	3	0	4	-2	-2	24431*
COc1ccc2cc(C(c3nnnn3C(C)(C)C)N3CCSCC3)c(=O)[nH]c2c1 (stereo unspecified)	25	-4	7	1	-12	12957
CCOC(=O)Cc1csc(NC(=O)c2cccc(OC)c2)n1	4	-4	2	0	u	2549
O=S(=O)(c1ccc(-c2cn3ccccc3n2)cc1)N1CCOCC1	-6	1	+	-9	-10	22528*
Cc1ccc(C2CC(=O)C(C=NCCN3CCN(C(=S)Nc4ccccc4)CC3)=C(O)C2)cc1 (stereo unspecified)	-1	1	-4	-1	0	2215
CC1Cc2ccccc2N1Cc1cccc([N+](=O)[O-])c1 (stereo unspecified)	-2	8	3	-2	22	3583
CCOc1ccc(S(=O)(=O)n2cc(-c3ccc(F)cc3)c(N)n2)cc1	2	1	2	2	0	23064*
COc1ccc(OC)c(C(=O)c2c(C)oc3cc([N+](=O)[O-])c(O)c([N+](=O)[O-])c23)c1	36*	-2	-13	0	-9	5160
O=C(CN1C(=O)S/C(=C\c2cccs2)C1=O)Nc1ccc(O)cc1C(=O)O	44*	1	11	0	2	4651
CSCCC(C)N1CCC(Oc2ccc(C(=O)NCc3ccccn3)cc2)CC1 (stereo unspecified)	9	0	-1	0	0	3632
SMILES	GDH-TPI counter	Anthrax LF prot	Mtb FBA inh	BoNT-A LC inh2	BoNT F protease	Bead autofluor
CN(C)C(CNC(=O)C1CC(=O)N(Cc2ccccc2)C1)c1ccccc1 (stereo unspecified)	0	-5	1	2	11	5761
COc1ccc(CNC(=O)c2ccccc2NC(=O)C2=CSCCO2)c(OC)c1	9	-4	1	-1	7	6016
CC(=NCc1cccnc1)c1c(O)n(C2CCCCC2)c(=O)[nH]c1=O	8	-2	0	u	-1	22369*
CC(=O)c1sc(=S)n(-c2ccc(Cl)cc2)c1C	11	1	0	-1	-10	3102
Cc1ccc(P(=O)(CC(=O)O)c2ccc(C)cc2)cc1	4	-3	-7	-3	-7	24105*
COc1ccc(Nc2nc(N3CCCC3)c3ccccc3n2)cc1	9	-1	2	1	-1	2604
Cc1cc(C(=O)N/N=C/C=C/c2ccc3c(c2)OCO3)n[nH]1	50*	0	3	0	-1	2874
COC(=O)c1ccccc1NC(=O)Cn1c(SC)c(F)cnc1=O	-4	-1	0	1	5	19945*
CCN(CC)C(=O)c1sc2[nH]c(=S)n(-c3ccccc3)c(=O)c2c1C	33*	-3	1	0	-1	12674
CC(C)(C)NC(=O)C1CCN(C(=O)c2ccc(Br)cc2)CC1	2	3	-2	u	7	19805*
O=C(Nc1ccon1)C(Sc1ccccc1)c1ccccc1 (stereo unspecified)	-3	-3	4	u	1	23273*
CCN1/C(=C/c2ccc3cc(C)ccc3[n+]2CC)Sc2cc(C)c(C)cc21	-3	-62	-4	49*	-93	8339
Cc1cc(C)nc(/N=C(\NC(=O)C(C)(C)C)Nc2ccccc2)n1	-11	14	-1	2	u	3730
CCOc1cc(C(=S)N2CCCC2)ccc1OC	0	6	-2	-1	7	3437
COc1cc(-c2nn3c(C4CCCCC4)nnc3s2)cc(OC)c1OC	8	-4	5	0	-9	2912
Cc1nn(-c2ccccc2)c2c1cc1c(=O)n(C)c(=O)nc-1n2-c1ccccc1F	1	x	164*	x	x	x
COc1ccc(N(CC(=O)Nc2ccc(F)c(Cl)c2)S(=O)(=O)c2c(C)noc2C)cc1	21	-4	-2	0	0	16336*
Cc1cc(C(=O)N2CCN(c3ncccn3)CC2)sc1-c1ccccc1	6	-2	-2	u	-4	24354*
COc1ccc(OC)c(C2=NOC(C(=O)NCC3CCCO3)C2)c1 (stereo unspecified)	18	-1	6	2	2	15476
COc1ccc(C2CC(C(C)(C)C)=NN2c2ccc(S(N)(=O)=O)cc2)cc1 (stereo unspecified)	12	-4	-1	0	-8	3016
COCCNc1oc(/C=C/c2ccc(F)cc2)nc1S(=O)(=O)c1ccccc1	17	-1	19	-1	-7	6351
Nc1nc(-c2cccnc2)nn1C(=O)Cc1ccccc1	6	-2	2	0	-2	22678*
CC1=C(C(=O)Nc2ccccc2)C(c2coc3ccccc3c2=O)C2=C(CCCC2=O)N1 (stereo unspecified)	12	1	3	3	22	2070
Cc1nnc(NC(=O)c2ccc3c(c2)C(=O)N(CCC(C)C)C3=O)s1	-11	0	-2	-1	-1	20485*
COc1cccc(C(=O)OC(C)C(=O)NCC2CCCCC2)c1 (stereo unspecified)	-7	-7	2	0	4	2828
CC(=O)Nc1nnc(S(=O)(=O)N2CCN(c3ccc(Cl)cc3[N+](=O)[O-])CC2)s1	7	2	-1	0	2	4378
